High-throughput results from PubChem.
This is a sample that favours compounds with a hit; in the whole collection about 21% have one here.
NS1 inh = blocks influenza NS1 protein function | Potency, µM (series often up to 46.1 µM), without a hit: at the top dose activity, positive = more growth | hit rate 0.4% among 270,000 | AID 2326; calls by dose curve; further: potency means the concentration at half of the fitted maximal effect; actives are rising curves; nearly all actives have a fitted effect of over 50% in size
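Compounds were scored for reversing the slow growth caused by influenza A NS1 in S. cerevisiae, measured by optical density at 600 nm. Assay medium contained 2% galactose at pH 6.0; NS1-free yeast of the same strain were the positive control.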
Pf growth 48h = inhibits P. falciparum growth in the first generation, 48 h. P. falciparum luciferase growth in erythrocytes, 48 h. Potency, µM (top dose mostly 28.7 µM), for inactives: at the highest dose activity change, negative = inhibition, hits mostly inhibitors. hit rate 5.9% among 310,000; further: potency means the concentration at half of the fitted maximal effect; on the % scale 0 is the no-effect control and ±100 the full control effect
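Erythrocytes infected with P. falciparum carrying an integrated firefly luciferase reporter (2% hematocrit, 0.1% parasitemia final) were exposed to compounds in RPMI 1640 with 0.5% Albumax at 37 C, 5% CO2. Growth inhibition was scored as reduced luminescence.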
Pf growth 96h = P. falciparum growth inhibition at 96 hour, primary screen for plastid delayed-death inhibitors; Potency, µM (titrated, usually from 28.7 µM), without a hit: top-dose activity change, negative = inhibition, usual class: inhibitors; P. falciparum luciferase reporter growth, 96 h; hit rate 6.9% among 320,000; further: potency means the concentration at half of the fitted maximal effect; on the % scale 0 is the no-effect control and ±100 the full control effect
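Cell-based qHTS: luciferase-tagged P. falciparum in erythrocytes (2% hematocrit, 0.05% parasitemia final) incubated with compounds for 96 hours, 37 C, 5% CO2; luciferase detection reagent then added and luminescence measured.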
Cycloheximide cs = affects cycloheximide protein synthesis inhibition readout, counter-screen; cell reporter, cycloheximide protein synthesis inhibition counterscreen; max response, %; hit rate 12% among 300,000; in the data active means max response mostly above about 13%, no sharp cut-off; inactive means mostly below about 14%; further: read at 38.3 µM for the half of the compounds with a filed dose; 0% is about no effect
Shiga toxin inh = blocks Shiga toxin action in Vero cells; Vero cells, Shiga toxin protein synthesis inhibition reporter; inhibition, % at 38.7 µM; hit rate 9.2% among 290,000; in the data active means inhibition mostly above about 28%, no sharp cut-off; inactive means mostly below about 43%; further: 0% is about no effect
Active calls of the source: *; ? = inconclusive; · = no result shown; + = active, no number; [ ] = another dose, or the depositor's remark. Unless noted, the call rests on the fitted dose curve; in most records, active means well fitted inhibition curve with a large enough effect; inconclusive means small, poorly fitted or top-dose-only effect, or another doubt; inactive means no such curve, though single readings can be large or run the other way.

SMILES	NS1 inh	Pf growth 48h	Pf growth 96h	Cycloheximide cs	Shiga toxin inh
Cc1ccsc1CNCc1cc(Cl)ccc1O	·	1.7µM*	2.9µM*	·	·
COc1ccc(CCNCc2cccn2C)cc1	8%	-17%	1.5µM*	1	-3
CCN(CC(=O)NCc1ccc(Cl)cc1)C(=O)C(C)Sc1ccccc1 (stereo not given)	-2%	-1%	2%	-3	-8
Cc1ccc(N(C)S(=O)(=O)c2cccc(C(=O)NCC(c3ccco3)N3CCCC3)c2)cc1 (stereo not given)	·	9.3µM*	3.3µM*	·	·
CNC(=S)N1N=C(c2ccccc2)CC1c1ccc(OC)c(OC)c1 (stereo not given)	3%	-18%	-14%	-2	-10
O=C(NCCc1ccccn1)c1ccc(OC2CCN(Cc3ccccn3)CC2)cc1	6%	-13%	7%	83*	64*
COC(=O)C1=C(c2ccc(C(C)=O)cc2)C[C@@H]2CC[C@H]1N2C(=O)N1CCC(O)(c2ccc(Cl)cc2)CC1	·	10µM*	?	·	·
C=CCn1c(=N)n(CC(=O)c2ccc(Cl)cc2)c2ccccc21	-3%	?	0%	8	-1
CC(=O)c1sc(N/N=C\c2cccc(Br)c2)nc1C	-24%	-67%	-65%	67*	85*
COc1ccc(C(=O)Nc2ccc(-c3ccc(C)o3)cc2)cc1S(=O)(=O)N1CCOCC1	2%	?	·	19*	48
COC(=O)C1=C(c2ccc(F)cc2OCc2ccccc2)C[C@@H]2CC[C@H]1N2C(=O)NCCOc1ccccc1	·	5.9µM*	?	·	·
N#Cc1nc(Cc2ccccc2)oc1NCc1ccccc1	-17%	-6%	17%	28*	+
CCn1c(CNC(=O)C2CCCCC2)cc2cc(C)ccc21	9%	0%	94%	-5	12
O=C(CCC1CCCC1)Nc1cc(C(F)(F)F)ccc1N1CCOCC1	·	12µM*	13µM*	·	·
OC(COCc1ccc(Cl)cc1)CN1CC=C(c2ccccc2)CC1 (stereo not given)	-46%	9.3µM*	3.3µM*	-4	-10
Cc1c(Cl)cccc1NC(=S)N(Cc1cccs1)C1CCCC1	-11%	-3%	?	16*	13
O=C(Cc1ccc(Cl)cc1)Nc1ccccc1C(=O)N1CCCC1	12%	33%	?	3	-8
O=C(Cc1csc(-c2ccc(Cl)cc2)n1)Nc1cccc(S(=O)(=O)NC2=NCCC2)c1	·	?	-11%	·	·
CC(=O)NC(NC(=S)N1CCCCCC1)C(Cl)(Cl)Cl (stereo not given)	-3%	-3%	74%	0	-19
CNC(=O)c1oc(-c2ccc(Cl)cc2)nc1C	-1%	39%	24%	12	20
O=C(CSc1nc(O)cc(=O)n1-c1ccccc1)NC1CCCCC1	?	2.6µM*	·	3	27
O=C1NC(=O)C2(Cc3c(nc4ccccn4c3=O)N3CCCCCC32)C(=O)N1Cc1ccccc1 (stereo not given)	-39%	?	5.2µM*	-2	6
C/C(N)=C(/C#N)C(=O)COC(=O)CC1CCCC1	-5%	31%	11%	7	31
COC(=O)c1cc(OC)c(OC)cc1NC(=O)C(C)c1ccc([N+](=O)[O-])cc1 (stereo not given)	3%	-3%	19%	-5	-7
CCC1CCC2(CC1)NC(=O)N(CC(=O)c1c(C)[nH]c3ccccc13)C2=O (stereo not given)	-25%	?	?	-2	-2
SMILES	NS1 inh	Pf growth 48h	Pf growth 96h	Cycloheximide cs	Shiga toxin inh
Cc1cc(C(=O)COC(=O)c2ccc[nH]c2=O)c(C)n1C1CC1	6%	61%	40%	27*	58*
COC(=O)c1ccc(OC(=O)CS(=O)c2ccccc2[N+](=O)[O-])cc1 (stereo not given)	-31%	34%	-32%	-1	2
CCN1CCCC1CNC(=O)Cn1cnc2sc(C)c(S(=O)(=O)N3CCC(C)CC3)c2c1=O (stereo not given)	0%	-2%	6.6µM*	-4	-1
COc1cc2cc(Oc3ccc4ccc(=O)oc4c3)c(=O)oc2cc1OC(=O)/C=C/c1ccccc1	5%	73%	74%	-2	-4
O=C(NC12CC3CC(CC(C3)C1)C2)c1ccccc1O	-59%	7.4µM*	·	16	41
CCCCC(=O)Nc1ccc(NC(=S)NC(=O)CCCCl)cc1OC	21%	6%	57%	9	-2
O=[N+]([O-])c1ccc2sc(SCc3nc4ccccn4c3Br)nc2c1	9%	4%	-83%	0	1
COc1ccc(NS(=O)(=O)c2ccc(C)c(C(=O)N3CCC3)c2)cc1	·	12%	7%	·	·
O=C1C(Cl)=C(N2CCCC2)C(=O)N1c1ccc(F)cc1	14%	?	0%	-2	10
O=C(CCc1nnc(CCCCc2ccccc2)o1)N1CCN(CCO)CC1	4%	9%	7%	-3	10
Cn1c(SCC(=O)NC2CC2)nnc1-c1ccc(Cl)cc1	·	13%	28%	·	·
CC1CCCCN1C(=O)c1cc(-c2ccc3c(c2)OCO3)on1 (stereo not given)	-2%	213%	?	36*	89*
N#CCCN(Cc1cccnc1)C(=O)c1ccc(S(=O)(=O)N2CCOCC2)cc1	-15%	8%	5%	-1	17
CCN1CCN(CCC(=O)Nc2ccc(C)cc2)CC1	15%	18%	?	1	-11
N#Cc1nc(COc2ccccc2Cl)oc1NCc1ccc(F)cc1	-7%	29%	6%	9	12
O=C1O[C@H](CN2CCOCC2)CN1/N=C\c1ccc([N+](=O)[O-])o1	·	-17%[12.8 µM]	?	·	·
Cc1c(/C=C2\NC(=O)NC2=O)c2ccccc2n1C	16%	-12%	?	-3	·
O=C(O)c1ccccc1C(=O)OCCCc1ccncc1	·	?	53%	·	·
CCCn1c(-c2cccs2)nc2nc3ccccc3nc21	-55%	-4%	?	11	27
CCOC(=O)c1c(NC(=O)c2nn(CC)cc2Br)c(C#N)cn1-c1ccccc1	8%	9.3µM*	24%	-7	-18
O=C1NC(=O)C2(CCCc3ccccc32)N1 (stereo not given)	0%	14%	-26%	-3	-5
Cc1ccc(C(=O)Nc2cccnc2)cc1S(=O)(=O)N1CCCCC1	-2%	?	2.1µM*	2	-5
COC(=O)C1CN(C(=O)COc2ccccc2C)c2ccccc2O1 (stereo not given)	-5%	-9%	-27%	6	-3
N#Cc1cccnc1N1CCN(C(=O)COCC(=O)O)CC1	-3%	?	0%	-1	-7
CCN(CC)c1ccc(/C=C(/C#N)C(=O)NCc2ccccc2)o1	23%	57%	?	50*	102*
Cc1nc2c(oc3ccccc32)c(=O)o1	-13%	?	·	88*	144*
CC(OC(=O)C1=Cc2ccccc2OC1)C(=O)NCc1ccco1 (stereo not given)	·	-3%	0%	23*	42
O=c1c2c3c(sc2n2cnnc2n1-c1ccccc1)N(Cc1ccccc1)CCC3	1%	?	4.1µM*	-2	-7
